According to the supplement of paper PMC11732987, “Enantioselective OTUD7B fragment discovery through chemoproteomics screening and high-throughput optimisation” (Communications Chemistry, 2025):

Assays:
Experiment in all cases: log2 ratio of Biotin-Ahx-Ub-VS probe labelling (fragment/DMSO); higher = less target engagement (more negative = stronger competition), active = hit call of the paper (q ≤ 0.05, log2 ratio ≤ -1)
Settings in all cases: compound concentration: 200 uM; treatment time: 3 h
USP42 = target: T1, USP42 (UniProt Q9H9J4)
T1 sequence (whole entry): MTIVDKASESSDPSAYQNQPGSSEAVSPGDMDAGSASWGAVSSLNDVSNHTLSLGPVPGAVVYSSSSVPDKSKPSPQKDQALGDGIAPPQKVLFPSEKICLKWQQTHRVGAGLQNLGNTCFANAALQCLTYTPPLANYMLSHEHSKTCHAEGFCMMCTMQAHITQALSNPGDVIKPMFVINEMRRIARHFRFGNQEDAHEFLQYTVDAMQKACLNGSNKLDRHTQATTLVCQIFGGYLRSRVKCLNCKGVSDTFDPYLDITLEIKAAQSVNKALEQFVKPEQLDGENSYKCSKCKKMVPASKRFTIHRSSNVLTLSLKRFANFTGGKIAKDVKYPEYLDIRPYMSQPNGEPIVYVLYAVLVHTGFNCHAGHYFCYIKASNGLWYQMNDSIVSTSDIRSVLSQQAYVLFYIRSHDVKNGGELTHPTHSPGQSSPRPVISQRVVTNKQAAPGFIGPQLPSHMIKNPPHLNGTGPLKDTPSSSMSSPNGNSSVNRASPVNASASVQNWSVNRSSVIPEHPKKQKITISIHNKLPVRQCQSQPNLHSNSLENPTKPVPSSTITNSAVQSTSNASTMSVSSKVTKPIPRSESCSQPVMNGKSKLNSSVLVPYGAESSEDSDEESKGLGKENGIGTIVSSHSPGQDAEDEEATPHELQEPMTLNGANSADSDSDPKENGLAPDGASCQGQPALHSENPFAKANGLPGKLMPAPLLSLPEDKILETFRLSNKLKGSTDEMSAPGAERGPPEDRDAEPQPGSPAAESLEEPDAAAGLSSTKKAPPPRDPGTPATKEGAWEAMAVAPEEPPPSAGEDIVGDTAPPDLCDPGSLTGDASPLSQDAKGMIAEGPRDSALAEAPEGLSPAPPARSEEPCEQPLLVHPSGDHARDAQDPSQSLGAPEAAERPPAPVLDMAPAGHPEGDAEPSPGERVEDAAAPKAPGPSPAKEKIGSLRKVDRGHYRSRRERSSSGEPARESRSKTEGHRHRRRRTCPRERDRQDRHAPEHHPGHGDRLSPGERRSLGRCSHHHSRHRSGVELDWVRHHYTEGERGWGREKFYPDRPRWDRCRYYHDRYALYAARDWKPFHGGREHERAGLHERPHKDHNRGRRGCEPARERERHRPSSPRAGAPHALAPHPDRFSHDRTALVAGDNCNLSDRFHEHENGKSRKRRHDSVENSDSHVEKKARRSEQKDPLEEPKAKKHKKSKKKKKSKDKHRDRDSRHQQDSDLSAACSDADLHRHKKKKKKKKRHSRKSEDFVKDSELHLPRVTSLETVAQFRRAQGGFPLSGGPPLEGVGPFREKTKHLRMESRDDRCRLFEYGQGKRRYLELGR
Outline: (§1)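 HEK293T lysate (495 µg per sample, in Tris/CHAPS/IGEPAL buffer with protease inhibitors) was treated in triplicate with fragment at 200 µM or with DMSO for 3 h. It was then treated with Biotin-Ahx-Ub-VS (0.5 µM final) for 1 h. Labelled DUBs were NeutrAvidin-enriched, digested with LysC and trypsin, and run by diaPASEF LC-MS/MS. Spectronaut label-free quantities were global-median-normalised. Values are average log2 ratios fragment/DMSO by unpaired t-test, using proteins with ≥2 unique peptides.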

USP46 = USP46 (UniProt P62068)
Outline: as §1

USP47 = target: T2, USP47 (UniProt Q96K76)
T2 sequence (whole entry): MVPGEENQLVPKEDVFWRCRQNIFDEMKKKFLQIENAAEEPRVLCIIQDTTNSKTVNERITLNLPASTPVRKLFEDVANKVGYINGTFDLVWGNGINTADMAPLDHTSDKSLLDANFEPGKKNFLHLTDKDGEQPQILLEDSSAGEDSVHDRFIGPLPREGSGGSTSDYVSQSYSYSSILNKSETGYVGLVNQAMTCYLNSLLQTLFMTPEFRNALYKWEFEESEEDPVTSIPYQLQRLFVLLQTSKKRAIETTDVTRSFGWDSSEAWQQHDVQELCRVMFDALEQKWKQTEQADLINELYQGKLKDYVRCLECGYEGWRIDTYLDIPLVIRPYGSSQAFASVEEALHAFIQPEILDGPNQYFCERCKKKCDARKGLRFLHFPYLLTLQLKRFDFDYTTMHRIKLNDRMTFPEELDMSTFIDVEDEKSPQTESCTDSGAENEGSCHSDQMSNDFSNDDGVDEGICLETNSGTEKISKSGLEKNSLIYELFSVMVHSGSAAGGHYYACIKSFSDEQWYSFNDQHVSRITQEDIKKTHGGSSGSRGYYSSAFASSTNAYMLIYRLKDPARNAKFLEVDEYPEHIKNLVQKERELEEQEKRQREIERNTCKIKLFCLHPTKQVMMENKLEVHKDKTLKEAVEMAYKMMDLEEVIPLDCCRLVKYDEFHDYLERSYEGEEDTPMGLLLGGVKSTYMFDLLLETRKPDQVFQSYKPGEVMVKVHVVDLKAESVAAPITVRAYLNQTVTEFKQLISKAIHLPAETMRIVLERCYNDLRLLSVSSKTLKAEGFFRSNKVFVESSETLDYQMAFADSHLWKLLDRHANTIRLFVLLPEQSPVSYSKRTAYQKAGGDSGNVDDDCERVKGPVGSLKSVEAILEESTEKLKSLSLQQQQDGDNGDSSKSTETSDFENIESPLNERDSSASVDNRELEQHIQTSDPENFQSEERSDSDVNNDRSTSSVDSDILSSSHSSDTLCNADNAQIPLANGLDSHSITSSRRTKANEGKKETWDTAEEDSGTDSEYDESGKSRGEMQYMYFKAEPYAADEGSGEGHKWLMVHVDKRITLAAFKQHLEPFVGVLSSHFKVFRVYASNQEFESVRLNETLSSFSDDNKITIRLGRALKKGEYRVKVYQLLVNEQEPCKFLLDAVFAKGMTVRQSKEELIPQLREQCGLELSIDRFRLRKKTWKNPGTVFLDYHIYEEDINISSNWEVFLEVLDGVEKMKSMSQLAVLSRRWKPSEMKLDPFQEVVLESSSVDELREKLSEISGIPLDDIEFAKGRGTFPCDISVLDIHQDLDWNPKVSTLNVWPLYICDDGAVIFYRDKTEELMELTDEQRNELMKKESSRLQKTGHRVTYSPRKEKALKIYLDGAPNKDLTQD
Outline: as §1

USP48 = target: T3, USP48 (UniProt Q86UV5)
T3 sequence (whole entry): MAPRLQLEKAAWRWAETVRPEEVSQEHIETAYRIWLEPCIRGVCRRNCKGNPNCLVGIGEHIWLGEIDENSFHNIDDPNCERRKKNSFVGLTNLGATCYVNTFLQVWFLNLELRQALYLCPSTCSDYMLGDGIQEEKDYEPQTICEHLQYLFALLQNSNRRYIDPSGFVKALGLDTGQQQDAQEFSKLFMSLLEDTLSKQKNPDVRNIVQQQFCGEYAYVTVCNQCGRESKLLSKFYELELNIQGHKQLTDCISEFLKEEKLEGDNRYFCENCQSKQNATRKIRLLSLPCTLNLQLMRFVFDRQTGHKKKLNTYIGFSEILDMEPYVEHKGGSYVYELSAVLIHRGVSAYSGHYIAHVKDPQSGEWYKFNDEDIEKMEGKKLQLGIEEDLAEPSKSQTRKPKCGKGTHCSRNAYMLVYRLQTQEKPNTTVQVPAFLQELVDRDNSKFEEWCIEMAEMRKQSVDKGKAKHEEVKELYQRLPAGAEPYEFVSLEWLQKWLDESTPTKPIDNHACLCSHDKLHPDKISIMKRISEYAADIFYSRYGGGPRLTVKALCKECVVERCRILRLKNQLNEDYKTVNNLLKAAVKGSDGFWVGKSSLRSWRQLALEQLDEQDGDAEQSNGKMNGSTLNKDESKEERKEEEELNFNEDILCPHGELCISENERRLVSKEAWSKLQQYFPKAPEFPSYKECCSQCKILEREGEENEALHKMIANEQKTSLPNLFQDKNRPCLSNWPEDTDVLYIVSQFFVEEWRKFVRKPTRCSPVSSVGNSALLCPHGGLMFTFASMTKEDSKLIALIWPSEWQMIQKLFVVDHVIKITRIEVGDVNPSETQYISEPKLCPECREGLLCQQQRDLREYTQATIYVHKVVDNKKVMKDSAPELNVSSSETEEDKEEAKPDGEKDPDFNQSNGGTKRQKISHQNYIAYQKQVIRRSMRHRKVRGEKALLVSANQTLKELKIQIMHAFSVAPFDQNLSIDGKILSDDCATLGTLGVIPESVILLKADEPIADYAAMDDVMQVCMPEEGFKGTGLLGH
Outline: as §1

USP5 = target: T4, USP5 (UniProt P45974)
T4 sequence (whole entry): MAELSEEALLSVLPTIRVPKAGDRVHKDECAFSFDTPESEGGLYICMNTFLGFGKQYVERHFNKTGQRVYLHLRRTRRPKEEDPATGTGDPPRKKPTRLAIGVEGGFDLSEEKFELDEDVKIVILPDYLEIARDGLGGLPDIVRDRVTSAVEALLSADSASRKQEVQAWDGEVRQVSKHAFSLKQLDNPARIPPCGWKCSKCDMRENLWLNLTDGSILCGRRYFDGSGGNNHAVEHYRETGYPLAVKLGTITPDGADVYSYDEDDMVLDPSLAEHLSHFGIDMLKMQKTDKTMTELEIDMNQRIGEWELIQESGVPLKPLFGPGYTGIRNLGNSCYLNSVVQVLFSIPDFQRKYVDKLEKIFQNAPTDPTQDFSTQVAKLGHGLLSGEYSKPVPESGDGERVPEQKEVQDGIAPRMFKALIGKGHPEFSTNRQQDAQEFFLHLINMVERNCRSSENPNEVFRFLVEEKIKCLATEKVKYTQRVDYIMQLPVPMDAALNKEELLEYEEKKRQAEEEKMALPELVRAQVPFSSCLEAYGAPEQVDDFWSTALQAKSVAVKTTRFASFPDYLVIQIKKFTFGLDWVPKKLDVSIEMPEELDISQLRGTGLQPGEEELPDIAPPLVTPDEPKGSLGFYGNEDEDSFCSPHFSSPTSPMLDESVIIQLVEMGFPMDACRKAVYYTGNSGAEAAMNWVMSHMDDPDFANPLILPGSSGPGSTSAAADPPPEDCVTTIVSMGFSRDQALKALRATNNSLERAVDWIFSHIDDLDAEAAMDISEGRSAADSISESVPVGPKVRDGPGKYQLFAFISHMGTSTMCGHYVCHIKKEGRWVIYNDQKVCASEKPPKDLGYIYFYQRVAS
Outline: as §1

USP54 = USP54 (UniProt Q70EL1)
Outline: as §1

USP7 = USP7 (UniProt Q93009)
Outline: as §1

USP8 = target: T5, USP8 (UniProt P40818)
T5 sequence (whole entry): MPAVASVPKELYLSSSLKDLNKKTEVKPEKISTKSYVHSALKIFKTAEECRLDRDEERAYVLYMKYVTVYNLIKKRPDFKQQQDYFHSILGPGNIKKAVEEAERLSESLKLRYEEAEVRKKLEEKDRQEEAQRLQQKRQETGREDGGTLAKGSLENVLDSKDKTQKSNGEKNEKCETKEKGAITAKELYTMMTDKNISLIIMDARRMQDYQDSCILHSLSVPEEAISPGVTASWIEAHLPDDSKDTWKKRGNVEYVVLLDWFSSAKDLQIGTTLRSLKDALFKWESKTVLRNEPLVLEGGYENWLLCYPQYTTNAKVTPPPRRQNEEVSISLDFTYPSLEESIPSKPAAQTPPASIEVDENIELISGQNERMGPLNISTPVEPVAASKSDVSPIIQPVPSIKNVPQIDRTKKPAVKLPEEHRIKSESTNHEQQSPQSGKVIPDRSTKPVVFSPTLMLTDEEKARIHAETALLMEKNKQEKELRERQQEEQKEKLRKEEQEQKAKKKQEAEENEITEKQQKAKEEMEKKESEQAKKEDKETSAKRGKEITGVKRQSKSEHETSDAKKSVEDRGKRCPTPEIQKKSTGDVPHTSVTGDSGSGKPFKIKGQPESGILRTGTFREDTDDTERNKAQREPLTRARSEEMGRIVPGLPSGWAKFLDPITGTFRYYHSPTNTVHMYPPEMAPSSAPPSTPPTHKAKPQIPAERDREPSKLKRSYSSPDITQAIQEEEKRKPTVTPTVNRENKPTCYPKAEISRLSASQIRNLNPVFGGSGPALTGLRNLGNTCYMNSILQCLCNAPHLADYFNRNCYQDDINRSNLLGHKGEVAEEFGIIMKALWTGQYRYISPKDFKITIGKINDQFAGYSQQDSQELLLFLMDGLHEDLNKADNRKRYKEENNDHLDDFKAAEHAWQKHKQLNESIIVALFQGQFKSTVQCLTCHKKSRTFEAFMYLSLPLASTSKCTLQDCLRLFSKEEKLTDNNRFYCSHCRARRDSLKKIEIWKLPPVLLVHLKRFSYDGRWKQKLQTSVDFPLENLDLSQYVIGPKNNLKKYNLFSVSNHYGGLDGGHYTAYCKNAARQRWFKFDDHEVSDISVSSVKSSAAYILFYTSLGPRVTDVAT
Outline: as §1

USP9X = USP9X (UniProt Q93008)
Outline: as §1

UniProt O00487 = target: UniProt O00487
Outline: as §1

Measured: log2 ratio of Biotin-Ahx-Ub-VS probe labelling

Sequence of USP7 (Q93009 whole entry, looked up): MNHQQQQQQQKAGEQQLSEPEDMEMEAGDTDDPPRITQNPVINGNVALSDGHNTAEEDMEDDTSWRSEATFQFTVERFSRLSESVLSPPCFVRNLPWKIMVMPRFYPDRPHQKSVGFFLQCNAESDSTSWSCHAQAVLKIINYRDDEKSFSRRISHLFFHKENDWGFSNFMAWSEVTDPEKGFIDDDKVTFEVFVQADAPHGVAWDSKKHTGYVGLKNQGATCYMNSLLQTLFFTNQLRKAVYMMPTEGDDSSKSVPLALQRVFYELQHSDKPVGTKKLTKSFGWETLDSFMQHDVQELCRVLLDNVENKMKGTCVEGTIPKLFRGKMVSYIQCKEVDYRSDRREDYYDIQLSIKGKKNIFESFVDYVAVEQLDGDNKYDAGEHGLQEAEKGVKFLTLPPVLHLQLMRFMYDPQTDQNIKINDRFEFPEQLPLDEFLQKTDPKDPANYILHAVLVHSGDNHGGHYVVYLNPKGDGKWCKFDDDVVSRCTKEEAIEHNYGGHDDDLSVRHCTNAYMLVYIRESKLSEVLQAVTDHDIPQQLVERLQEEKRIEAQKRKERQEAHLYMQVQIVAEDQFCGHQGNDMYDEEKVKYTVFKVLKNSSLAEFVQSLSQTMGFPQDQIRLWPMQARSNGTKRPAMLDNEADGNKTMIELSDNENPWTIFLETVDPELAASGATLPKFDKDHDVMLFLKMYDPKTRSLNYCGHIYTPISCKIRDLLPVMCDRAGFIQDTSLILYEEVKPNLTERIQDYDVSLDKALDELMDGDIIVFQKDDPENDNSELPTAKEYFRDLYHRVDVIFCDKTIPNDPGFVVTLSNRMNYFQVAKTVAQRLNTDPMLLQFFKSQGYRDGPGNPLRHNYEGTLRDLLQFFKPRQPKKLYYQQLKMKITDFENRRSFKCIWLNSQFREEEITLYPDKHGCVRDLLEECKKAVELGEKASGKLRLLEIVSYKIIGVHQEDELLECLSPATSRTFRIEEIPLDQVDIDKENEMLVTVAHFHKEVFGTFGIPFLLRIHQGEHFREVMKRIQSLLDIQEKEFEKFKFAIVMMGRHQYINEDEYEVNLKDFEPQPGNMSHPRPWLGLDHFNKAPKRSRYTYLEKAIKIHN
Sequence of UniProt O00487 (O00487 whole entry): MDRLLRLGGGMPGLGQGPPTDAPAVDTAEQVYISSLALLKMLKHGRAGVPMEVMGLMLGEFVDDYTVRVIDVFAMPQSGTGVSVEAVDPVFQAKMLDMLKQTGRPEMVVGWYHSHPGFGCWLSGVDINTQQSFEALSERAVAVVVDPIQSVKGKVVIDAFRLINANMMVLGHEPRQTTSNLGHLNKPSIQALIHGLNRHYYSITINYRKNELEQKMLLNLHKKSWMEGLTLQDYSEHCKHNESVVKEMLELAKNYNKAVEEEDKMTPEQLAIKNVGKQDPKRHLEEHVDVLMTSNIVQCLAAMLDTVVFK
Sequence of USP9X (Q93008 whole entry): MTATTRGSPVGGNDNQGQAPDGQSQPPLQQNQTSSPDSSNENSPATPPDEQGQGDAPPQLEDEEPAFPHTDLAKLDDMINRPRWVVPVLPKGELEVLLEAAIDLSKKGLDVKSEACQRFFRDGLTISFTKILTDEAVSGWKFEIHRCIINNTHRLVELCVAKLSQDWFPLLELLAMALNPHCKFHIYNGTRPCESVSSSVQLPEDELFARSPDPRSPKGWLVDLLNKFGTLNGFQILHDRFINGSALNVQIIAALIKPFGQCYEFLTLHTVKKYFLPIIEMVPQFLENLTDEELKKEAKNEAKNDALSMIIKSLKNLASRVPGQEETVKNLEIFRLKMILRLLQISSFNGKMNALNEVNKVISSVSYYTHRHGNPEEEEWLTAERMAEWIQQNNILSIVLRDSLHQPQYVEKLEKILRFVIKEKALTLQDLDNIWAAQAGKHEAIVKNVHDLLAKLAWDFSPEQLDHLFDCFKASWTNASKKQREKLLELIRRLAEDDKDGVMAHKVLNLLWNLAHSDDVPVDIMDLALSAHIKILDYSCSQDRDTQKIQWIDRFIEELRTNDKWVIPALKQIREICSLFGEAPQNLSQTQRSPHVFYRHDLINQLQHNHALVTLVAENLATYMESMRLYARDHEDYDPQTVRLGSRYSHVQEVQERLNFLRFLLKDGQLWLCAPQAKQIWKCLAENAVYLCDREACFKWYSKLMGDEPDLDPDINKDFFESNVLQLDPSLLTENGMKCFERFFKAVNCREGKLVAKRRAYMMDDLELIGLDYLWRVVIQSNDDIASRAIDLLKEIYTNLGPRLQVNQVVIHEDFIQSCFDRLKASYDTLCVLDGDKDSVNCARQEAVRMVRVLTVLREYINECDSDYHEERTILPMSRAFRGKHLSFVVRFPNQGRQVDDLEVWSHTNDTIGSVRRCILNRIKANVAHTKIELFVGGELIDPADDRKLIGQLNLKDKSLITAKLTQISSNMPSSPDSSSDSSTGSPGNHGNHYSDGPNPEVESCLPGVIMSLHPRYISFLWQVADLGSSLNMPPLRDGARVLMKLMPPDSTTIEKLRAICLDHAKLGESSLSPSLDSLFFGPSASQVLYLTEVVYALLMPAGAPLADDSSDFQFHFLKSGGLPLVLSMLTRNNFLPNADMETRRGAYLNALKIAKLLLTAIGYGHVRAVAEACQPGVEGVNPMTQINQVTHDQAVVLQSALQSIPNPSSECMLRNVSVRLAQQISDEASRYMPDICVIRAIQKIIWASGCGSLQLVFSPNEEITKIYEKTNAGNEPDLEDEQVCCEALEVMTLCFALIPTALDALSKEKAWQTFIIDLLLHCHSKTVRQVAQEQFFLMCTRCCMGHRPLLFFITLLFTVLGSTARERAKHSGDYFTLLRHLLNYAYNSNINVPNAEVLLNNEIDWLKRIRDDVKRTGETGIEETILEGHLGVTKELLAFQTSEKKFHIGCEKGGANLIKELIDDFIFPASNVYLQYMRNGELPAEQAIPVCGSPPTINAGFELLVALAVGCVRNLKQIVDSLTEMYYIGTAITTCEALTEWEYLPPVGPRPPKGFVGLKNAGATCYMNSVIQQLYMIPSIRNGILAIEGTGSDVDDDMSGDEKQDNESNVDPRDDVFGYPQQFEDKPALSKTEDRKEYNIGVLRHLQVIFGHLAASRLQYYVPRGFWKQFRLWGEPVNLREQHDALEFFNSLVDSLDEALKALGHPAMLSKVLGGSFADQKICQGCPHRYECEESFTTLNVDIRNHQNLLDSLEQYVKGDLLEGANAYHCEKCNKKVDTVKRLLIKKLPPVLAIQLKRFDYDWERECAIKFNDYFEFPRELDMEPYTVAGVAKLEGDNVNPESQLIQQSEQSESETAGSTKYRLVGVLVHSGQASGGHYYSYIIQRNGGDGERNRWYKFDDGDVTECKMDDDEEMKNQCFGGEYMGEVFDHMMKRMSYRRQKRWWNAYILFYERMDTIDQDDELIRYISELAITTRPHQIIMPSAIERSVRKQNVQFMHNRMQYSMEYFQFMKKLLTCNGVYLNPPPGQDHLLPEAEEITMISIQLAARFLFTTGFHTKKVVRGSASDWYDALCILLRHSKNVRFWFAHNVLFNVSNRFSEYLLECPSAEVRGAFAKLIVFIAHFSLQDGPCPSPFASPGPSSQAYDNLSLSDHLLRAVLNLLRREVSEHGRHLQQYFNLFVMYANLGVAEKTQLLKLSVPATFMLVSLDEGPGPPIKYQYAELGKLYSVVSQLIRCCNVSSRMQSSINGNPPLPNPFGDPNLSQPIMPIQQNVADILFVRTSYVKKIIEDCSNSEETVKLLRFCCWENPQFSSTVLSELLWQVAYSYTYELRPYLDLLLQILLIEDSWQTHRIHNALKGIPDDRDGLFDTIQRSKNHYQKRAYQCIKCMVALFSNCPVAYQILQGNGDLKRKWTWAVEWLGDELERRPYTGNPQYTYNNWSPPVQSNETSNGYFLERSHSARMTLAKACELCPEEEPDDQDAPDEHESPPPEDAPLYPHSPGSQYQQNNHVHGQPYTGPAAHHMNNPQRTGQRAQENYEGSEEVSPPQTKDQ
Sequence of USP46 (P62068 whole entry): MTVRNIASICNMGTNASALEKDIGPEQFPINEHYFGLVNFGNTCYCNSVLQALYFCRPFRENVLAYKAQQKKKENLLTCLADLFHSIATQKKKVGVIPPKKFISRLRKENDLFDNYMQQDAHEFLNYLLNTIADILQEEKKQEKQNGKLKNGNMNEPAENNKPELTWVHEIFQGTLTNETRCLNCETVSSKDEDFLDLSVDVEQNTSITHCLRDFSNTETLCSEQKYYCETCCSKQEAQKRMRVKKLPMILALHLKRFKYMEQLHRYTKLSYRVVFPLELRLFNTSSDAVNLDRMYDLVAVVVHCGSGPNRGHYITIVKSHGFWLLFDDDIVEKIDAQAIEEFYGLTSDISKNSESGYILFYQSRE

N#Cc1ccccc1N1CCN(C(=O)CCl)CC1
active: USP7 -1.73
inactive: USP42 0.456 | USP46 -0.871 | USP47 -0.514 | USP48 -1.04 | USP5 -0.123 | USP54 1.03 | USP8 -0.729 | USP9X -0.651 | UniProt O00487 0.0611
